SARS PLpro yeast-1 = SARS-CoV PLP inhibition in yeast | 0.19% of 330,000 active | Potency, µM (top dose mostly 32.9 µM), inactives show at the top dose activity, positive = growth rescue, hits mostly activators | S. cerevisiae expressing SARS-CoV PLpro, growth rescue; calls by dose curve; further: potency means the concentration at half of the fitted maximal effect; 0% is about no effect; nearly all actives have a fitted effect of over 55% in size
Pf growth 48h = inhibits P. falciparum growth in the first generation, 48 h | P. falciparum luciferase growth in erythrocytes, 48 h | Potency, µM (doses to about 28.7 µM), for inactives: at the top dose activity change, negative = inhibition, most hits filed as inhibitors | 5.9% of 310,000 active; further: potency means the concentration at half of the fitted maximal effect; on the % scale 0 is the no-effect control and ±100 the full control effect
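Luminescence readout; reporter = integrated firefly luciferase in P. falciparum. RBC culture at 2% hematocrit, 0.1% parasitemia final, 37 C/5% CO2; decreased signal taken as growth inhibition.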
HCMV inh = blocks human cytomegalovirus replication; HFF cells, HCMV-luciferase reporter, 72 h; hits give low values; activity change, negative = inhibition, % at 57.5 µM; 4.5% of 410,000 active; AID 1259415; in the data active means activity change below about -60%; inconclusive means no clear call, values can overlap the other calls; inactive means above about -39%; further: on the % scale 0 is the no-effect control and ±100 the full control effect
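HFF cells seeded 16 h at 37C, treated with compounds, infected with luciferase-reporter HCMV at MOI 1 PFU/cell; luciferase read at 72 h post infection, normalized to buffer-only and Salinomycin controls.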
Pf growth 96h = P. falciparum growth inhibition at 96 hour, primary screen for plastid delayed-death inhibitors. P. falciparum luciferase reporter growth, 96 h. Potency, µM (titrated, usually from 28.7 µM), inactives show top-dose activity change, negative = inhibition, most hits filed as inhibitors. 6.9% of 320,000 active. AID 504834; further: potency means the concentration at half of the fitted maximal effect; on the % scale 0 is the no-effect control and ±100 the full control effect
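Cell-based qHTS: luciferase-tagged P. falciparum in erythrocytes (2% hematocrit, 0.05% parasitemia final) incubated with compounds for 96 hours, 37 C, 5% CO2; luciferase detection reagent then added and luminescence measured.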
HCV inhibitor = inhibitors of hepatitis C virus infection; Huh7.5.1 HCVcc-Cre infection, luciferase reporter, 44 h; Potency, µM (top dose mostly 41.8 µM), for inactives: top-dose activity change, negative = inhibition, actives largely listed as inhibitors; 3.4% of 340,000 active; AID 651820; further: potency means the concentration at half of the fitted maximal effect; on the % scale 0 is the no-effect control and ±100 the full control effect
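Whole-lifecycle infectious HCVcc-Cre system; cells 1,000/well, compound then virus (~0.5 moi) added 4 h after plating, 44 h culture. Luciferase read 15 sec following 15 min substrate incubation, room temp.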
Sm TGR block = blocks Schistosoma mansoni thioredoxin glutathione reductase; Q962Y6; purified TGR, DTNB reduction, TNB absorbance 405 nm; Potency, µM (series often up to 114 µM), for inactives: at the top dose activity change, negative = inhibition, usual class: inhibitors; 3% of 360,000 active; AID 485364; further: potency means the concentration at half of the fitted maximal effect; on the % scale 0 is the no-effect control and ±100 the full control effect; nearly all actives have a fitted effect of over 60% in size
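Kinetic colorimetric format: TGR-catalysed, NADPH-driven DTNB reduction monitored via TNB absorbance. Enzyme dispensed at 20 nM; compound exposure 15 min at room temperature before reaction start.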
SARS PLpro yeast-2 = Validates SARS-CoV PLpro inhibitor hits in yeast; AID 652038; 19% of 1,000 active; yeast expressing SARS-CoV PLpro, growth phenotype rescue; calls only; shares compounds with SARS PLpro yeast-1; call rule not given here
An asterisk follows results filed as active; i = inactive; ? = inconclusive; · = no result shown; + = active, no number. Most compounds without a hit are left out; they make up all but 15% or so of the library. Unless noted, the call rests on the fitted dose curve; in most records, active means well fitted curve in the direction sought with a large enough effect; inconclusive means small, poorly fitted or top-dose-only effect, or another doubt; inactive means no such curve, though single readings can be large; an effect the other way counts as inactive or inconclusive.

SMILES	SARS PLpro yeast-1	Pf growth 48h	HCMV inh	Pf growth 96h	HCV inhibitor	Sm TGR block	SARS PLpro yeast-2
Cc1ccc(SCCCCN2C(=O)NC(C)(C)C2=O)cc1	?	5%	11	45%	?	-14%	i
CC1CCc2c(sc(NC(=O)c3cc(-c4cccc(Cl)c4)on3)c2C(N)=O)C1 (configuration not stated)	·	·	11	·	·	3%	·
Fc1ccc(NC(=S)Nc2cccnc2)cc1	0%	11%	6	0%	28%	·	·
CC1(C(=O)Nc2ccc3c(c2)OCCO3)CN(S(C)(=O)=O)CC(=O)N1C1CCCCCC1 (configuration not stated)	·	·	21	·	·	·	·
S=C(NCCc1ccccc1)Nc1ccccn1	5.6µM*	50%	25	?	7%	?	+
CC(C)n1cnnc1SCC(=O)NC(=O)c1ccccc1	?	7%	10	12%	9%	3%	i
Cc1ccc(C)c(Cn2c(=O)n(C(C)C)c(=O)c3oc4ccccc4c32)c1	·	·	-27	·	·	7%	·
CC(C)N1C/C(=C/c2ccsc2)C(=O)/C(=C/c2ccsc2)C1	22µM*	?	-85*	?	?	-34%	i
CC(C)(C)c1nnc(N/N=C/c2ccccc2O)n(N)c1=O	3.2µM*	3.3µM*	-102*	?	?	-20%	i
CCCn1c(=S)[nH]c2sc3c(c2c1=O)CCCC3	0%	17%	-21	-1%	-3%	2%	·
COc1cc(CN(C)C)cc(C=O)c1O	2%	-15%	·	4%	2%	-15%	·
Oc1ccc(/C=N/Nc2ncc(Br)cn2)c(O)c1	?	?	124	?	?	2%	i
CCCCC(=O)NC(=S)Nc1c(C)cc(Br)cc1C	25%	2%	-27	-11%	-12%	-21%	·
COc1ccc(OC)c(C(O)c2ncc(-c3ccccc3OC)[nH]2)c1 (configuration not stated)	·	·	60	·	·	·	·
COc1ccc(C(C)(O)c2nc(-c3cccc(F)c3)cs2)cc1 (configuration not stated)	·	·	24	·	·	·	·
COc1cc2[nH]c(=O)n(CCCC(=O)NCc3ccc(Cl)cc3)c(=O)c2cc1OC	·	·	-1	·	·	-8%	·
CC(C)COc1ccc(-c2nn(-c3ccccc3)cc2C(=O)Nc2nccs2)cc1	?	·	0	?	-11%	9%	+
O=C(C1=C(O)C(=O)N(CCCN2CCOCC2)C1c1ccncc1)c1cc2ccccc2o1 (configuration not stated)	13µM*	22%	·	?	6%	45µM*	+
CCCSc1n[nH]c(NC(C)=O)n1	6%	·	30	28%	-1%	0%	·
CC[n+]1c(/C=C(/C)SC)sc2ccccc21	3.5µM*	1.7µM*	32	?	?	-15%	i
Cc1cc(/C=N/NC(N)=S)c(C)n1-c1ccc(Cl)c(Cl)c1	?	13µM*	?	12µM*	?	5%	i
CCOCCCn1c(SCC(=O)OCC)nc2c(sc3ccccc32)c1=O	·	·	5	·	·	9%	·
CC(C)C1Oc2ccccc2N(CC(=O)N(Cc2ccccn2)CC2CCCO2)C1=O (configuration not stated)	1.8µM*	-23%	14	1%	6%	0%	i
O=C(CSc1nc(-c2ccco2)cc(C(F)(F)F)n1)Nc1ccccc1C(F)(F)F	?	18%	5	7.4µM*	?	-4%	i
COCCNc1nc(N)c([N+](=O)[O-])c(NCc2ccccc2)n1	-2%	?	59	?	12%	-11%	·
COc1ccccc1NC(=O)c1ccc(COc2ccccc2OC)o1	-9%	3%	-29	2%	?	2%	·

Bioassay records from PubChem.
